Compounds without any hit were thinned out: in the full panel of roughly 79,000, 15% have a hit. A number with no mark means an inactive call. Active and inactive are the calls of the source. Cut-off read from the data, not from the text of the source: active = growth inhibition above about 70%; inactive = the rest.

A short description of assay [1]: NCI Yeast Anticancer Drug Screen. Data for the rad50 strain (AID 155).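 Note: 0% = growth of vehicle-only cultures of the same strain.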 Particulars: S. cerevisiae rad50 strain growth inhibition, hits give high values. Summed up:
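Cells are treated with compound, grown, and their growth is then scored against vehicle-only cultures of the same repair-deficient yeast strain.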

The nature of assay [2]: NCI Yeast Anticancer Drug Screen. Data for the mec2-1 strain (AID 157). Particulars: S. cerevisiae mec2-1 strain, hits give high values. Summed up:
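Using mec2-1 yeast: add compound, measure growth, express inhibition versus vehicle-treated cultures.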

Assay [3] can be described thus: NCI Yeast Anticancer Drug Screen. Data for the sgs1 mgt1 strain (AID 161).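 Note: 0% = growth of cultures given vehicle only.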 Particulars: S. cerevisiae sgs1 mgt1 strain, hits give high values. Summed up:
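Compounds are added to genetically altered yeast, and growth is compared with cultures given vehicle alone to give percent inhibition.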

Assay [4] can be described thus: NCI Yeast Anticancer Drug Screen. Data for the cln2 rad14 strain (AID 165).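 Note: 0% = growth equal to vehicle treated cultures.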 The following applies: S. cerevisiae cln2 rad14 strain, hits give high values. In a few lines:
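Yeast strain cln2 rad14, bearing defects in cell cycle control and DNA repair, serves as the test system; values reflect growth inhibition compared with vehicle.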

Assay [5] in a line: NCI Yeast Anticancer Drug Screen. Data for the bub3 strain (AID 167). The following applies: S. cerevisiae bub3 mutant strain, hits give high values. Summed up: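 Part of a panel of yeast mutants defective in DNA damage repair or cell cycle regulation. Each strain is grown with compound, and inhibition is calculated relative to solvent-treated cultures.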
A short description of assay [6]: NCI Yeast Anticancer Drug Screen. Data for the mlh1 rad18 strain (AID 175). Particulars: S. cerevisiae mlh1 rad18 strain growth inhibition, hits give high values. In a few lines:
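Steps: expose repair-defective yeast to compound; measure growth; express inhibition against vehicle-treated controls.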

Where [7] appears, read: at 5.0 µM (retest, dose inferred, filed as 0.5).
Where [8] appears, read: at 50.0 µM (retest, dose inferred, filed as 5.0).

In the case of `OC1OCC(OCc2ccccc2)C(OCc2ccccc2)C1OCc1ccccc1` (configuration not stated), the growth inhibition was -4% in assay [1] (setting [7]); 61% in assay [1] (setting [8]); 97.4% (active) in assay [1] (at 50.0 µM); -25% in assay [2] (setting [7]); 59% in assay [2] (setting [8]); 96.9% (active) in assay [2] (at 50.0 µM). Further, the growth inhibition in assay [3] (setting [7]) was -3%; in assay [3] (setting [8]), 68%; in assay [3] (at 50.0 µM), 96.7% (active); in assay [4] (setting [7]), -3%; in assay [4] (setting [8]), 59%; in assay [4] (at 50.0 µM) it was 81.5% (active). Besides, the growth inhibition is -5% in assay [5] (setting [7]); 51% in assay [5] (setting [8]); 97.7% (active) in assay [5] (at 50.0 µM); 10% in assay [6] (setting [7]); 86% (active) in assay [6] (setting [8]); 98.5% (active) in assay [6] (at 50.0 µM).
`CC(SC1=CC(=O)c2c(O)ccc(O)c2C1=O)C(=O)O` (configuration not stated): the growth inhibition is 9% in assay [1] (setting [7]); -19% in assay [1] (setting [8]); 22.6% in assay [1] (at 50.0 µM); -4% in assay [2] (setting [7]); -2% in assay [2] (setting [8]); 11.8% in assay [2] (at 50.0 µM). Further, the growth inhibition is 19% in assay [3] (setting [7]); 5% in assay [3] (setting [8]); 19.9% in assay [3] (at 50.0 µM); -5% in assay [4] (setting [7]); -6% in assay [4] (setting [8]); -27.6% in assay [4] (at 50.0 µM). In addition, the growth inhibition in assay [5] (setting [7]) was -6%; in assay [5] (setting [8]), -5%; in assay [5] (at 50.0 µM), 4%; in assay [6] (setting [7]) it was -5%; in assay [6] (setting [8]), -6%; in assay [6] (at 50.0 µM), 25.1%.
`N#CC1C(=O)NC(=O)C(C#N)C1c1ccc(Cl)c(Cl)c1` (configuration not stated): the growth inhibition was -1% in assay [1] (setting [7]); 42% in assay [1] (setting [8]); 89.2% (active) in assay [1] (at 50.0 µM); -1% in assay [2] (setting [7]); 35% in assay [2] (setting [8]); 39.5% in assay [2] (at 50.0 µM). In addition, the growth inhibition was 1% in assay [3] (setting [7]); 26% in assay [3] (setting [8]); 57.5% in assay [3] (at 50.0 µM); -7% in assay [4] (setting [7]); -2% in assay [4] (setting [8]); 21.9% in assay [4] (at 50.0 µM). Also, the growth inhibition in assay [5] (setting [7]) was -8%; in assay [5] (setting [8]), 34%; in assay [5] (at 50.0 µM) it was 58.3%; in assay [6] (setting [7]), -2%; in assay [6] (setting [8]) it was 53%; in assay [6] (at 50.0 µM), 63.4%.
For the compound `CSc1cc2c(cc1N)Cc1cc(F)ccc1-2`, the growth inhibition in assay [1] (setting [7]) is 4%; in assay [1] (setting [8]), 73% (active); in assay [1] (at 50.0 µM) it was 98.3% (active); in assay [2] (setting [7]), -1%; in assay [2] (setting [8]), 78% (active); in assay [2] (at 50.0 µM), 98.2% (active). The growth inhibition in assay [3] (setting [7]) was 0%; in assay [3] (setting [8]), 85% (active); in assay [3] (at 50.0 µM), 98.5% (active); in assay [4] (setting [7]) it was -10%; in assay [4] (setting [8]), 93% (active); in assay [4] (at 50.0 µM), 97.2% (active). Further, the growth inhibition was -3% in assay [5] (setting [7]); 84% (active) in assay [5] (setting [8]); 98% (active) in assay [5] (at 50.0 µM); -2% in assay [6] (setting [7]); 82% (active) in assay [6] (setting [8]); 98.5% (active) in assay [6] (at 50.0 µM).
`O=C(Nc1cc(-c2ccccc2)[nH]n1)c1ccccc1`: the growth inhibition in assay [1] (setting [7]) is 34%; in assay [1] (setting [8]), 36%; in assay [1] (at 50.0 µM) it was 33.4%; in assay [2] (setting [7]) it was 29%; in assay [2] (setting [8]), 37%; in assay [2] (at 50.0 µM), 16.1%. Moreover, the growth inhibition in assay [3] (setting [7]) is 38%; in assay [3] (setting [8]) it was 58%; in assay [3] (at 50.0 µM), 23.9%; in assay [4] (setting [7]), 23%; in assay [4] (setting [8]), 25%; in assay [4] (at 50.0 µM) it was 18%. For the same compound, the growth inhibition in assay [5] (setting [7]) is 31%; in assay [5] (setting [8]), 73% (active); in assay [5] (at 50.0 µM), 56.8%; in assay [6] (setting [7]) it was 46%; in assay [6] (setting [8]) it was 47%; in assay [6] (at 50.0 µM), 23.4%.
Take `CCCCCCCCCCCCCCCCOc1ccc(S(=O)(=O)N/N=c2/sc3ccc(S(=O)(=O)O)cc3n2C)cc1C(=O)O`: the growth inhibition was 6% in assay [1] (setting [7]); 88% (active) in assay [1] (setting [8]); 79.6% (active) in assay [1] (at 50.0 µM); 6% in assay [2] (setting [7]); 63% in assay [2] (setting [8]); 78.7% (active) in assay [2] (at 50.0 µM). The growth inhibition in assay [3] (setting [7]) is 0%; in assay [3] (setting [8]) it was 76% (active); in assay [3] (at 50.0 µM), 76% (active); in assay [4] (setting [7]) it was 16%; in assay [4] (setting [8]), 62%; in assay [4] (at 50.0 µM), 40.2%. For the same compound, the growth inhibition in assay [5] (setting [7]) was -3%; in assay [5] (setting [8]), 83% (active); in assay [5] (at 50.0 µM), 68.8%; in assay [6] (setting [7]), -13%; in assay [6] (setting [8]), 88% (active); in assay [6] (at 50.0 µM) it was 73.4% (active).
For `CC(C)(C)c1cc(Cl)c(O)c(Cc2cc(C(C)(C)C)cc(Cl)c2O)c1`, the growth inhibition in assay [1] (setting [7]) is 5%; in assay [1] (setting [8]) it was 67%; in assay [1] (at 50.0 µM) it was 67%; in assay [2] (setting [7]), 36%; in assay [2] (setting [8]), 78% (active); in assay [2] (at 50.0 µM) it was 72.2% (active). For the same compound, the growth inhibition was -4% in assay [3] (setting [7]); 84% (active) in assay [3] (setting [8]); 82.5% (active) in assay [3] (at 50.0 µM); 14% in assay [4] (setting [7]); 79% (active) in assay [4] (setting [8]); 82% (active) in assay [4] (at 50.0 µM). Besides, the growth inhibition in assay [5] (setting [7]) is 9%; in assay [5] (setting [8]), 76% (active); in assay [5] (at 50.0 µM) it was 62.5%; in assay [6] (setting [7]) it was 52%; in assay [6] (setting [8]) it was 85% (active); in assay [6] (at 50.0 µM) it was 70.5% (active).
For the compound `Cc1ccc(C)c(N(c2ccccc2[N+](=O)[O-])S(C)(=O)=O)c1`, the growth inhibition was 5% in assay [1] (setting [7]); 20% in assay [1] (setting [8]); 99.5% (active) in assay [1] (at 50.0 µM); 19% in assay [2] (setting [7]); 36% in assay [2] (setting [8]); 99.5% (active) in assay [2] (at 50.0 µM). For the same compound, the growth inhibition in assay [3] (setting [7]) was 5%; in assay [3] (setting [8]), 22%; in assay [3] (at 50.0 µM) it was 99.6% (active); in assay [4] (setting [7]) it was 5%; in assay [4] (setting [8]), 21%; in assay [4] (at 50.0 µM) it was 99.3% (active). The growth inhibition in assay [5] (setting [7]) is -2%; in assay [5] (setting [8]) it was 16%; in assay [5] (at 50.0 µM), 99.4% (active); in assay [6] (setting [7]), -5%; in assay [6] (setting [8]), 10%; in assay [6] (at 50.0 µM) it was 99.2% (active).
In the case of `COC(=O)/C(C#N)=C/c1cc(OC)c(O)cc1Br`, the growth inhibition in assay [1] (setting [7]) was 46%; in assay [1] (setting [8]) it was 56%; in assay [1] (at 50.0 µM), 48.6%; in assay [2] (setting [7]) it was 31%; in assay [2] (setting [8]), 44%; in assay [2] (at 50.0 µM), 40%. Further, the growth inhibition is 44% in assay [3] (setting [7]); 68% in assay [3] (setting [8]); 42.1% in assay [3] (at 50.0 µM); 35% in assay [4] (setting [7]); 43% in assay [4] (setting [8]); 43.8% in assay [4] (at 50.0 µM). Further, the growth inhibition in assay [5] (setting [7]) was 46%; in assay [5] (setting [8]), 48%; in assay [5] (at 50.0 µM), 46.5%; in assay [6] (setting [7]), 54%; in assay [6] (setting [8]), 76% (active); in assay [6] (at 50.0 µM), 31.1%.

Values taken from PubChem BioAssay (NCI).
